Laboratory results from PubChem BioAssay AID2129 (The Scripps Research Institute Molecular Screening Center, 2009).
Hit rate of the full screen: of about 320,000 compounds, about 2,200 (0.69%) were called active.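 How the source made its calls: active means inhibition above the mean of all tested compounds plus 3 SD, cutoff set per campaign (cut at about 30% in these data); inactive means the rest.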 The sample as a whole holds a higher share of actives than the screen did.

molecular target: Bcl-2-like protein 1 (Homo sapiens) (UniProt Q07817); test: inhibitors of human Bcl-xL, primary screen, biochemical, fluorescence polarization, HTS (AID 2129); conditions: GST-Bcl-xL / FITC-Bim BH3 peptide fluorescence polarization; at 10.9 µM; hits give high values;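 further: 0% = DMSO wells and 100% = unlabeled Bim-BH3 peptide competitor; inhibitors lower millipolarization by displacing the labeled peptide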
Sequence (Q07817 whole entry, looked up): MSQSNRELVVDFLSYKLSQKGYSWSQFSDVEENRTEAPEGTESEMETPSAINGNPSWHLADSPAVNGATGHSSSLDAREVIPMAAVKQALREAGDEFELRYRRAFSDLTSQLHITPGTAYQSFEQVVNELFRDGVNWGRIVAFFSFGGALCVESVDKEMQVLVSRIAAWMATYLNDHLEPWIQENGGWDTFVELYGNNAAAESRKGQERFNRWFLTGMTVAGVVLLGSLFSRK

Row | SMILES | inhibition
1 | O=C1Nc2ccccc2/C1=C/c1ccnc2ccccc12 | 2.91% (inactive)
2 | Cc1c(Cl)cnc(NC(=O)COC(=O)c2ccc(S(=O)(=O)NCc3ccco3)cc2)c1Cl | 35.9% (active)
3 | Cc1ccc(CNC(=O)C(=O)c2cn(CC(=O)N3CCCC3)c3ccccc23)cc1 | 5.15% (inactive)
4 | Clc1cc(NC2CCCCC2)ncn1 | 6.31% (inactive)
5 | COc1cccc(-c2nc(CS(=O)CC(=O)NCc3ccc(F)cc3)c(C)o2)c1 (centres undefined) | 7.05% (inactive)
6 | O=C(O)CC/C(=N\NC(=O)c1ccc(F)cc1)c1ccc(Br)cc1 | 2.98% (inactive)
7 | CCN(CC)CCNc1nc(-c2ccc(OC(F)F)cc2)c(C)s1 | 4.61% (inactive)
8 | CN(C)C(=O)CSc1n[nH]c(-c2ccco2)n1 | 1.16% (inactive)
9 | COc1ccc(CNC(=O)C(C)NCc2ccccc2Cl)cc1 (centres undefined) | 2.09% (inactive)
10 | COc1ccc(CCn2c(=N)c(C(=O)NCC3CCCO3)cc3c(=O)n4cccc(C)c4nc32)cc1OC (centres undefined) | 1.5% (inactive)
11 | Cc1ccccc1-n1c(SCC(=O)Nc2cccc3ccccc23)nc(O)cc1=O | -0.46% (inactive)
12 | Cc1ccc(NS(=O)(=O)c2ccc3c(c2)NC(=O)CO3)cc1 | 0.04% (inactive)
13 | O=C(C1CCN(S(=O)(=O)c2ccc(Br)s2)CC1)N1CCN(C2CCCCC2)CC1 | 3.57% (inactive)
14 | O=C(Cc1nc2ccccc2[nH]c1=O)c1ccc(Cl)cc1 | 34.1% (active)
15 | COC(=O)Cc1cc(=O)oc2c(C)c(O)ccc12 | 4.68% (inactive)
16 | CCCc1cc(=O)[nH]c(SCC(=O)N2CCN(S(=O)(=O)c3ccc(C)cc3C)CC2)n1 | 3.73% (inactive)
17 | C[N+](C)(CCCCCC[N+](C)(C)CCCN1C(=O)c2cccc3cccc(c23)C1=O)CCCN1C(=O)c2cccc3cccc(c23)C1=O | 1.22% (inactive)
18 | CCCn1c(C2CCCN2c2nc(-c3ccc(C)cc3)cs2)nc2cc(Cl)c(N3CCCCC3)cc21 (centres undefined) | 76.7% (active)
19 | O=C(NC1CCCCC1)N1CCc2[nH]c3ccccc3c2C1 | 16.5% (inactive)
20 | Cc1nc([N+](=O)[O-])c(NCCCO)n1Cc1ccccc1 | 8.64% (inactive)

Row | SMILES | inhibition
21 | Cc1ccc(C(=O)N/N=C\c2cc(Br)c(Br)o2)cn1 | 39.1% (active)
22 | COc1ccc(NC(=O)c2sccc2SCC#N)cc1 | 8.42% (inactive)
23 | CSCCC(NC(=O)c1ccco1)C(=O)OCC(=O)Nc1ncc(Cl)c(C)c1Cl (centres undefined) | 17.7% (inactive)
24 | COc1ccc(-c2nc(CS(=O)CC(=O)NCc3ccccc3)c(C)o2)cc1OC (centres undefined) | 4.97% (inactive)
25 | Cc1cc2ccccc2n1CCNC(=O)COc1ccc2ccccc2c1 | 4.61% (inactive)
26 | CCCc1c(C)nc2c(Br)cccc2c1Cl | 2.17% (inactive)
27 | CCCn1c(O)c(CN2CCCC(C)C2)c(C)c(C#N)c1=O (centres undefined) | 53.4% (active)
28 | COc1ccc(-n2ncc3c2CC(C)(C)CC3NC(=O)CCc2c(C)nn(C)c2C)cc1 (centres undefined) | 6.1% (inactive)
29 | O=C(Cn1cc(C(F)(F)F)ccc1=O)N/N=C/c1ccc(Cl)cc1Cl | 4.51% (inactive)
30 | CC(C)(C)OC(=O)NCCCC1=CC2=CC(=O)C(C)(OC(=O)c3ccco3)C(=O)C2=CO1 (centres undefined) | 62.9% (active)
31 | CNC(C)C#Cc1ccc2sc3cc(OC)c(OC)cc3c(=O)c2c1 (centres undefined) | 0.94% (inactive)
32 | CSc1ccc(CN2C(=O)NC3(CCCCCC3)C2=O)cc1 | 0.37% (inactive)
33 | Nc1cc(N2CCCCCC2)c2nonc2c1[N+](=O)[O-] | 53.6% (active)
34 | CN(C)NC(=O)C(NC(=O)c1ccc(N)cc1)C12CC3CC(CC(C3)C1)C2 (centres undefined) | -0.78% (inactive)
35 | Cc1nnc(NC(=O)/C=C/c2ccco2)s1 | 39.6% (active)
36 | CCOC(=O)c1ccccc1CN1C(=O)c2ccccc2S1(=O)=O | 4.12% (inactive)
37 | Cc1ccc(NC(=O)CSCC(=O)N2CCOCC2)cc1 | 1.4% (inactive)
38 | CCCOCC(O)CC(CC)C(=O)NNC(=S)Nc1ccccc1 (centres undefined) | 2.96% (inactive)
39 | CC(C)(C)c1cc2cccnc2n1Cc1cccc(F)c1 | 7.39% (inactive)
40 | Cc1cc(C)cc(NC(=O)NCc2ccccn2)c1 | 0.71% (inactive)

Row | SMILES | inhibition
41 | CCOCC(=O)NCc1ccc2c(c1)cc(C)n2C | 19.5% (inactive)
42 | CCc1ccccc1NC(=O)NCCN1CCCCC1 | 5.44% (inactive)
43 | O=C(Cn1cnc2ccccc21)Nc1ccccc1-c1ccccc1 | 7.35% (inactive)
44 | O=C1CCCN1CCCNC(=S)Nc1ccc(F)c(Cl)c1 | 5.5% (inactive)
45 | COc1ccc(CN(C)Cc2nc3cc(OC)c(OC)cc3c(=O)[nH]2)c(OC)c1 | 85.4% (active)
46 | O=C(COC(=O)/C=C/c1nc2ccccc2s1)Nc1ccccc1Oc1ccccc1 | -1.24% (inactive)
47 | COc1ncnc2c1N=C1CC(C)(C)CC(N)=C1S2 | 163% (active)
48 | COc1ccccc1N1CCN(c2nc(C)cc(=O)[nH]2)CC1 | 1.46% (inactive)
49 | O=C(Nn1c(SCc2ccc([N+](=O)[O-])cc2)nc2ccccc2c1=O)c1ccc(F)cc1 | -2.84% (inactive)
50 | COc1cccc2c1OCC(CN1CCN(C3CCCCC3)C(CCO)C1)=C2 (centres undefined) | 2.11% (inactive)
51 | Cc1cc(C(=O)NC2CCN(Cc3ccccc3)CC2)n[nH]1 | 1.91% (inactive)
52 | COC(=O)[C@H](Cc1ccccc1)NC(=O)Nc1ccc(OC)cc1 | 0.58% (inactive)
53 | CCOC(=O)c1cc2n(c1N)-c1ccccc1C2=O | 140% (active)
54 | Cc1cccc(Nc2nc(NCCO)nc(N3CCCC3)n2)c1 | -0.55% (inactive)
55 | Cc1nn(C(C)(C)C)c(OC(=O)CC(C)C)c1S(=O)(=O)c1ccccc1 | 2.54% (inactive)
56 | O=c1[nH]c(N2CCOCC2)nc2ccccc12 | 3.04% (inactive)
57 | O=C1COc2ccc(C(=O)CSc3ccc(Br)cc3)cc2N1 | 1.67% (inactive)
58 | COC(=O)CCCC1=CC2=CC(=O)C(C)(OC(=O)c3cccs3)C(=O)C2=CN1CC1CC1 (centres undefined) | 13.4% (inactive)
59 | Cc1cc(NC(=O)CSc2nc3c(cc2C#N)CCCCC3)no1 | 0.61% (inactive)
